# Assay results reported in ChEMBL document CHEMBL3988442, “University of Dundee, Small-Polar-MMV Screening Library” (2021).
# The campaign covered roughly 48,000 compounds. About 13,000 (27%) showed an effect of 50% or more. This is one part of the list.
# Tested on: Wolbachia pipientis
# Experiment: Anti-Wolbachia Cell-Based Screen
# Format: functional
# Design: scale not given: in the data most compounds retested in dose-response had high values
# Details: 5 µM
row,Compound,Percent Effect
1,Nc1nc(CCCNC(=O)c2ccccc2C2CCNC2)cs1 (stereo not drawn),16.63%
2,Cc1nc(C2CCCN(C(=O)c3ccnc(N(C)C)c3)C2)no1 (stereo not drawn),127.7%
3,Cn1cccc1C(O)CNS(=O)(=O)Cc1ccccc1 (stereo not drawn),-5.113%
4,Cc1nn(C)c(C)c1CNCc1ccnc(N2CCOCC2)c1,7.637%
5,CCn1cc(Br)c(C(=O)NCc2cccnc2)n1,4.447%
6,Cc1nnc(CN(Cc2cccc(Br)c2)C2CC2)o1,-10%
7,Cc1nc(CNC(=O)NCc2cccnc2N(C)C)cs1,95.24%
8,CC1CCCN(C(=O)c2ncncc2Cl)C1 (stereo not drawn),-8.48%
9,O=C(O)C(F)(F)F.O=C(c1ccco1)N1CCO[C@@H]2CN(c3ccccn3)CC[C@@H]2C1,6.986%
10,CCn1ncc(Br)c1CN(C)S(=O)(=O)c1ccc(C)cc1,6.609%
11,C[S+]([O-])c1nncn1CCCc1ccc(Cl)cc1 (stereo not drawn),1.023%
12,CC(C)CNc1nc2c(cc1C(=O)NCC1CC1)CCNCC2,3.893%
13,CC(C)C1CN(c2ncccn2)CCC(=O)N1CC1CC1 (stereo not drawn),-33.18%
14,CC(C)(C)CNC(=O)CNC(=O)C1CC1,-0.05069%
15,CN(Cc1ccsc1)C(=O)CN1CCCCC1Cn1cccn1 (stereo not drawn),-3.818%
16,COCCOCC(=O)NC(C#N)c1ccccc1C (stereo not drawn),-6.044%
17,Cc1cc(C(=O)N2CCC(n3cc(CO)nn3)CC2)ccc1F,2.644%
18,O=S(=O)(Cc1ccccc1)NC[C@H]1Cn2ccnc2CO1,-7.74%
19,CCNC(=O)NCC(CC)(OC)c1ccccc1 (stereo not drawn),2.354%
20,COc1ccc([C@@H]2CN(C(=O)CCn3cccn3)C[C@H]2NC(C)=O)cc1,10.72%
21,CCc1ccc(OCC(O)CN2CCC(O)CC2)cc1 (stereo not drawn),11.05%
22,CCN(CC)CC1CN(CCc2ccccc2)Cc2nccn2C1.O=C(O)C(F)(F)F.O=C(O)C(F)(F)F (stereo not drawn),77.99%
23,COCCn1cc2c(n1)C(CNCc1ccsc1)OCC2.O=C(O)C(F)(F)F (stereo not drawn),95.33%
24,CCC(NC(=O)c1ccc2[nH]ccc2c1)C(=O)N1CCOCC1 (stereo not drawn),6.827%
25,Cc1ncc(C(=O)NCCNc2ccncc2)s1,106.3%
26,COCC(=O)N1CCCCC1c1nc(N(C)C)ncc1-c1cc(C)no1 (stereo not drawn),90.99%

row,Compound,Percent Effect
1,CNc1nc2c(c(C(=O)N3CCCC3)n1)CN(Cc1cc(C)no1)CC2,97.24%
2,O=C(NCc1cccnc1)[C@@H]1C[C@@H]2CCN(c3ncc(F)cn3)C[C@@H]2O1.O=C(O)C(F)(F)F.O=C(O)C(F)(F)F,11.34%
3,COc1cccc(S(=O)(=O)NC(=O)CC2CCCO2)c1 (stereo not drawn),94.52%
4,COc1ccccc1CC1CCCN(C(=O)c2nccnc2N)C1 (stereo not drawn),7.342%
5,Cc1ccc2c(c1)N(C(=O)c1nccnc1N)CC(C)O2 (stereo not drawn),-0.6709%
6,Cc1cc(C(=O)N2CCC3(CC2)COCCN(c2cccnc2)C3)[nH]n1.O=C(O)C(F)(F)F,-3.174%
7,COc1c(C)cc(S(=O)(=O)NCC2CNCCOC2)cc1C (stereo not drawn),-7.949%
8,O=C(NC1CCCN(CCc2ccccc2)C1)c1cnccn1 (stereo not drawn),115.1%
9,O=C(NCCc1ccncc1)[C@@H]1CC[C@@H]2[C@@H](CCN2Cc2ccco2)O1.O=C(O)C(F)(F)F.O=C(O)C(F)(F)F,-6.425%
10,O=C(O)C(F)(F)F.O=C(c1ccsc1)N1CCO[C@@H]2CN(Cc3nccs3)C[C@@H]2C1,102%
11,CC(C)=CCn1ncc(N2CCOCC2)cc1=O,1.937%
12,Cc1cc(C(=O)N2C[C@@H]3COC[C@]3(CN(C)C)C2)c(C)o1.O=C(O)C(F)(F)F,-9.437%
13,CN(C)C(=O)CN1C[C@H]2CCN(c3ncccn3)CC[C@H]2S1(=O)=O.O=C(O)C(F)(F)F,-3.991%
14,Cc1ccc(NC(=O)CN[C@H](C(N)=O)C(C)C)cc1F,-36.68%
15,CC(C)c1nc(C2CCCN2Cc2ccn(C)c(=O)c2)no1 (stereo not drawn),-1.235%
16,CCCNC(=O)Cc1c(C)nc2c(c1C)c(=O)[nH]n2C,-12.53%
17,O=C(Cc1ccccn1)N1CCc2c(O)nc(-c3cnccn3)nc2C1,94.87%
18,O=C(O)C(F)(F)F.O=C(c1cnccn1)N1CCO[C@H]2[C@H](OCc3cccnc3)CC[C@@H]21,-4.658%
19,COc1cc(NCCNC(=O)c2ccc3[nH]ccc3c2)cc(OC)c1,-37.35%
20,CC(C)CC(C(=O)N(C)Cc1ncnn1C)N1CCCCC1=O (stereo not drawn),7.289%
21,Clc1cccc(-c2noc(CCN3CCN(c4ccncc4)CC3)n2)c1,4.288%
22,Cc1nc2c(c(N3CCC(O)(Cn4ccnc4)CC3)n1)CCNCC2,-21.19%
23,CC(=O)N1CCC2(CC1)CN(C(=O)c1cccc3[nH]ccc13)C2,7.707%
24,OC1(CN2CCCC2)CCCN(Cc2cnc(-c3ccco3)nc2)C1 (stereo not drawn),-19.31%
25,CCc1nc2c(NCC3COc4c(cccc4OC)C3)ncnc2o1 (stereo not drawn),-3.271%
26,c1cnc2[nH]c(C3CCNCC3)c(CN3CCOCC3)c2c1,102.1%

row,Compound,Percent Effect
1,O=C(Cc1cccs1)NCC1(O)CCSCC1,3.486%
2,COCCC(=O)N1CCC(Nc2ncc(Br)cn2)CC1,-2.915%
3,CCN(CC1CCCO1)C(=O)CSCC(=O)Nc1ccc(C)cc1 (stereo not drawn),18.9%
4,O=C(C1CC1)N1CCC(Oc2ccccc2Cl)CC1,-14.42%
5,CNC(=O)c1cc(C2CCCNC2)n[nH]1.Cl (stereo not drawn),96.41%
6,Cc1cc(CNC2CCc3nc(C(C)C)nn3C2)on1 (stereo not drawn),128.3%
7,Cc1nc(C)c(C)c(NCc2cnn3cccnc23)n1,-1.599%
8,CCNC(=O)NC(=O)C(C)Nc1ccccc1OCCOC (stereo not drawn),1.487%
9,CCN(C)CC(=O)N1CCCC(c2nnc(CN3CCOCC3)n2C)C1 (stereo not drawn),14.42%
10,Cc1nccc(NCc2cncc3c2CCN(S(C)(=O)=O)C3)n1.Cl,65.34%
11,COc1ccc(CNC(=O)NCc2c(C)cc(C)[nH]c2=O)cc1,-8.384%
12,COc1ccc(CCC(=O)N2CCNCC2C(=O)N2CCOCC2)cc1 (stereo not drawn),109%
13,COc1ccc(C)cc1C1(CNc2cncc(Cl)n2)CCOCC1,-4.03%
14,CN(Cc1ccccc1)C(=O)CCN1CCC2(CC1)[C@H](O)C[C@@H]2O,-5.462%
15,CC(=O)NCc1ccc(S(=O)(=O)NC(=O)c2ccc3c(c2)COC3)s1,-2.938%
16,Cc1cc(C(=O)NCC(C)N2CCc3ccccc32)on1 (stereo not drawn),128.5%
17,CCCc1nnc(NC(C)c2ccc(F)cc2)o1 (stereo not drawn),-29.12%
18,NC(=O)CC1CCCCN1C(=O)c1cccc(C(F)(F)F)c1 (stereo not drawn),118.1%
19,Cc1ncsc1C(=O)N1CCc2nnc(C3CCCCN3C)n2CC1 (stereo not drawn),103.3%
20,CCN(C)S(=O)(=O)c1c(F)cc(NC(C)=O)cc1F,15.35%
21,CCOCCC(=O)N1C[C@H]2CC[C@@H]1CN(c1ncccn1)C2,22.34%
22,CCCNC(=O)COc1cccc(-c2nc(C(C)C)no2)c1,120.4%
23,CC(=O)Nc1ccc(Oc2cccc(CN3CCCC3)c2)cc1,-8.686%
24,Cc1nc2c(NCC(C)N(C)c3ccccc3)ncnc2o1 (stereo not drawn),-36.58%
25,CC(C)c1nc(C2CCCN2CCNS(C)(=O)=O)no1 (stereo not drawn),98.61%
26,CO[C@H]1CCN(S(=O)(=O)c2cccs2)[C@H]1Cc1cccnc1.O=C(O)C(F)(F)F,-2.032%

row,Compound,Percent Effect
1,CN(C)C(=O)c1ccc(OC2CCOCC2)cc1,14.67%
2,CC(=O)N(C/C=C/c1ccccc1)CCO,-9.29%
3,Cc1ccc(CN(Cc2[nH]cnc2C)C2CC(C)(C)NC(C)(C)C2)o1.O=C(O)CC(O)(CC(=O)O)C(=O)O,115.3%
4,CC1(C(=O)N2CCOCC2)CNCCO1.Cl (stereo not drawn),81.13%
5,Cn1c(=O)oc2ccc(Nc3ncc(C#N)cc3Cl)cc21,-1.266%
6,Brc1ccc(CNCc2nnc3n2CCCCC3)s1.Cl,-9.966%
7,CNc1cc(CNC(=O)c2ccccc2OC)nc(-c2ccncc2)n1,104.1%
8,CN(Cc1ccccn1)C(=O)c1ccc2c(c1O)OC(C)(C)C2,-37.36%
9,COCCOc1ccc(-c2noc([C@@H]3CCCN3)n2)cn1,7.967%
10,O=C(O)C(F)(F)F.O=C(c1cscn1)N1CCC2(CN(Cc3nccs3)C2)C1,5.214%
11,Cc1cnn(CCCNC(=O)NCCC(=O)Nc2ccccc2)c1,97.62%
12,Cc1noc(C)c1CN(C)c1nc(C2CCCC2)nc2c1cnn2C,118.2%
13,C[C@H]1C[C@H]2CN(C(=O)C3=CCCCC3)CC[C@H]2O1,-8.819%
14,CCN1CCC(CNC(=O)C(c2ccc(F)cc2)N(C)C)(N(C)C)CC1 (stereo not drawn),-1.923%
15,Cc1cc(Br)c(O)c(C(=O)N2CCC(CN3CCCCCC3)CC2)c1,20%
16,Fc1ccc(-c2noc([C@@H]3Cc4nc[nH]c4CN3)n2)cc1,-11.77%
17,CC(C)NC(=O)c1nc(Cn2c(C(F)F)nc3ccccc32)no1,117.9%
18,CCCNC(=O)Cn1cc(C#N)c(=O)c2cc(Br)ccc21,-9.356%
19,CC(C)c1cc(C(=O)N2CCN(c3ccncc3)CC2)n(C)n1,12.18%
20,O=C(C1CCC1)N1CCn2c(COc3ncccn3)nnc2C1,-0.8888%
21,Cc1nn(C)c(C)c1NC(=O)CN1CCc2c(nc(C(C)C)n2C)C1,-19.45%
22,CC(=O)N1CCCN(C(=O)CCc2c(C)noc2C)CC1,-13.07%
23,CCOc1ccc(Oc2cc(CN)ccn2)cc1,101.1%
24,Cc1cccc(N2CCC(NC(=O)CCCc3cccs3)CC2)n1,-12.55%
25,CN(C)C(=O)CN1CCOCC2(CCN(c3ncc(F)cn3)CC2)C1.O=C(O)C(F)(F)F,94.37%
